Reference: PubChem BioAssay AID1159580 (chemical genetic matrix, 2015)
Several values for one entry are separate records, joined by “and”; a condition that tells them apart may be missing. Identical values can stand only once. Among all 5,500 compounds or so, about 2,000 (36%) were called active. Inconclusive results (about 18%) are left out. No stated cut-off is given here; in the data, active means normalized growth mostly below about 0.91 (no sharp cut-off); inconclusive means no clear call, values can overlap the other calls; inactive means mostly above about 0.92. The list shows a part of the results.

Assay: chemical genetic growth profiling, strain panel (AID 1159580);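 further: tested at 20 µM; growth read once vehicle control cultures reached saturation at 30 °C; 1 = growth at the plate median or of vehicle wells; lower values mean less growth of the strain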
Details: growth OD
[1] = S. cerevisiae deletion strains, locus YDL101C, strain DUN1, active compounds read low
[2] = S. cerevisiae deletion strains, locus YHR030C, strain SLT2, active compounds read low
[3] = S. cerevisiae deletion strains, locus YHR079C, strain IRE1, active compounds read low
[4] = S. cerevisiae deletion strains, locus YJL095W, strain BCK1, active compounds read low
[5] = S. cerevisiae deletion strains, locus YJR066W, strain TOR1, active compounds read low
[6] = S. cerevisiae deletion strains, locus YLR113W, strain HOG1, active compounds read low
[7] = S. cerevisiae deletion strains, locus YNL183C, strain NPR1, active compounds read low
[8] = S. cerevisiae deletion strains, locus YOR061W, strain CKA2, active compounds read low
[9] = S. cerevisiae deletion strains, locus YOR231W, strain MKK1, active compounds read low
[10] = S. cerevisiae deletion strains, locus YPL256C, strain CLN2, active compounds read low

Measured: normalized growth

FC(F)(F)c1ccncc1-c1nc(-c2ccc(Cl)cc2)cs1
inactive: S. cerevisiae deletion strains, locus YAR019C, strain CDC15, active compounds read low 0.982 | S. cerevisiae deletion strains, locus YBL105C, strain PKC1, active compounds read low 0.984 | S. cerevisiae deletion strains, locus YBR135W, strain CKS1, active compounds read low 0.98 | S. cerevisiae deletion strains, locus YBR136W, strain MEC1, active compounds read low 0.982 | S. cerevisiae deletion strains, locus YBR160W, strain CDC28, active compounds read low 0.985 | S. cerevisiae deletion strains, locus YDL017W, strain CDC7, active compounds read low 0.991 | S. cerevisiae deletion strains, locus YDL028C, strain MPS1, active compounds read low 0.978 | [1] 0.97 | S. cerevisiae deletion strains, locus YDL108W, strain KIN28, active compounds read low 0.984 | S. cerevisiae deletion strains, locus YDL132W, strain cdc53, active compounds read low 0.973 | S. cerevisiae deletion strains, locus YDL214C, strain PRR2, active compounds read low 0.914 | S. cerevisiae deletion strains, locus YDR052C, strain DBF4, active compounds read low 0.989 | S. cerevisiae deletion strains, locus YDR054C, strain cdc34, active compounds read low 0.979 | S. cerevisiae deletion strains, locus YDR226W, strain ADK1, active compounds read low 0.979 | S. cerevisiae deletion strains, locus YDR477W, strain SNF1, active compounds read low 0.949 | S. cerevisiae deletion strains, locus YER123W, strain YCK3, active compounds read low 0.852 | S. cerevisiae deletion strains, locus YER133W, strain GLC7, active compounds read low 0.936 | S. cerevisiae deletion strains, locus YFL009W, strain cdc4, active compounds read low 0.981 | S. cerevisiae deletion strains, locus YFL029C, strain CAK1, active compounds read low 0.977 | S. cerevisiae deletion strains, locus YFR003C, strain YPI1, active compounds read low 0.985 | S. cerevisiae deletion strains, locus YFR019W, strain FAB1, active compounds read low 0.887 | S. cerevisiae deletion strains, locus YFR028C, strain CDC14, active compounds read low 0.976 | S. cerevisiae deletion strains, locus YGR040W, strain KSS1, active compounds read low 0.923 | S. cerevisiae deletion strains, locus YGR052W, strain FMP48, active compounds read low 0.869 | S. cerevisiae deletion strains, locus YGR092W, strain DBF2, active compounds read low 0.933 | [3] 0.775 | S. cerevisiae deletion strains, locus YHR082C, strain KSP1, active compounds read low 1 | S. cerevisiae deletion strains, locus YHR205W, strain SCH9, active compounds read low 0.894 | S. cerevisiae deletion strains, locus YIL147C, strain SLN1, active compounds read low 0.987 | [4] 0.759 | S. cerevisiae deletion strains, locus YJL128C, strain PBS2, active compounds read low 0.896 | S. cerevisiae deletion strains, locus YJL157C, strain FAR1, active compounds read low 0.927 | S. cerevisiae deletion strains, locus YJR016C, strain ILV3, active compounds read low 0.979 | S. cerevisiae deletion strains, locus YJR066W, strain TOR1 (second series), active compounds read low 0.937 | [5] 1.01 | S. cerevisiae deletion strains, locus YKL048C, strain ELM1, active compounds read low 0.955 | S. cerevisiae deletion strains, locus YKL067W, strain YNK1, active compounds read low 0.922 | S. cerevisiae deletion strains, locus YKL101W, strain HSL1, active compounds read low 0.919 | S. cerevisiae deletion strains, locus YKL193C, strain SDS22, active compounds read low 0.986 | S. cerevisiae deletion strains, locus YKL203C, strain TOR2, active compounds read low 1.01 | S. cerevisiae deletion strains, locus YLR133W, strain CKI1, active compounds read low 0.911 | S. cerevisiae deletion strains, locus YLR403W, strain SFP1, active compounds read low 0.934 | S. cerevisiae deletion strains, locus YML070W, strain DAK1, active compounds read low 0.878 | S. cerevisiae deletion strains, locus YMR001C, strain CDC5, active compounds read low 0.986 | S. cerevisiae deletion strains, locus YMR205C, strain PFK2 (second series), active compounds read low 0.905 | S. cerevisiae deletion strains, locus YMR277W, strain FCP1, active compounds read low 0.962 | S. cerevisiae deletion strains, locus YNL006W, strain LST8, active compounds read low 0.99 | S. cerevisiae deletion strains, locus YNL020C, strain ARK1, active compounds read low 0.906 | S. cerevisiae deletion strains, locus YNL161W, strain CBK1, active compounds read low 0.971 | [7] 0.774 | S. cerevisiae deletion strains, locus YNL207W, strain RIO2, active compounds read low 0.987 | S. cerevisiae deletion strains, locus YNL222W, strain SSU72, active compounds read low 0.98 | S. cerevisiae deletion strains, locus YNL307C, strain MCK1 (second series), active compounds read low 0.922 | S. cerevisiae deletion strains, locus YOL078W, strain AVO1, active compounds read low 0.972 | S. cerevisiae deletion strains, locus YOL136C, strain PFK27, active compounds read low 0.868 | [8] 0.933 | S. cerevisiae deletion strains, locus YOR119C, strain RIO1, active compounds read low 0.975 | [9] 0.766 | S. cerevisiae deletion strains, locus YOR329C, strain SCD5, active compounds read low 0.981 | S. cerevisiae deletion strains, locus YPL031C, strain PHO85, active compounds read low 0.917 | S. cerevisiae deletion strains, locus YPL153C, strain RAD53, active compounds read low 0.917 | S. cerevisiae deletion strains, locus YPL204W, strain HRR25, active compounds read low 0.908 | S. cerevisiae deletion strains, locus YPL209C, strain IPL1, active compounds read low 0.987 | S. cerevisiae deletion strains, locus YPR025C, strain CCL1, active compounds read low 0.988 | S. cerevisiae deletion strains, locus YPR106W, strain ISR1, active compounds read low 0.956 | S. cerevisiae deletion strains, locus YPR111W, strain DBF20, active compounds read low 0.949 | S. cerevisiae deletion strains, strain NNK1, active compounds read low 0.942 | S. cerevisiae deletion strains, strain TSCII, active compounds read low 0.972
active: [2] 0.78 | [6] 0.686 | [10] 0.682

O[C@H]1[C@H](O)[C@@H](O)C2OC[C@H]1O2
inactive: S. cerevisiae deletion strains, locus YAL013W, strain DEP1, active compounds read low 1 | S. cerevisiae deletion strains, locus YBR021W, strain FUR4, active compounds read low 1.03 | S. cerevisiae deletion strains, locus YBR229C, strain ROT2, active compounds read low 0.961 | S. cerevisiae deletion strains, locus YCL029C, strain bik1, active compounds read low 0.986 | S. cerevisiae deletion strains, locus YDL035C, strain GPR1, active compounds read low 0.986 | S. cerevisiae deletion strains, locus YDL074C, strain BRE1, active compounds read low 0.929 | [1] 0.943 | S. cerevisiae deletion strains, locus YDL134C, strain PPH21, active compounds read low 0.99 | S. cerevisiae deletion strains, locus YDL192W, strain arf1, active compounds read low 0.986 | S. cerevisiae deletion strains, locus YDR101C, strain arx1, active compounds read low 0.994 | S. cerevisiae deletion strains, locus YDR150W, strain NUM1, active compounds read low 0.992 | S. cerevisiae deletion strains, locus YDR162C, strain NBP2, active compounds read low 0.918 | S. cerevisiae deletion strains, locus YDR318W, strain mcm21, active compounds read low 0.998 | S. cerevisiae deletion strains, locus YDR388W, active compounds read low 0.992 | S. cerevisiae deletion strains, locus YDR502C, strain sam2, active compounds read low 0.983 | S. cerevisiae deletion strains, locus YEL061C, strain CIN8, active compounds read low 0.986 | S. cerevisiae deletion strains, locus YER110C, active compounds read low 0.983 | S. cerevisiae deletion strains, locus YER155C, strain BEM2, active compounds read low 0.988 | S. cerevisiae deletion strains, locus YER167W, strain BCK2, active compounds read low 1 | S. cerevisiae deletion strains, locus YGL078C, strain dbp3, active compounds read low 0.987 | S. cerevisiae deletion strains, locus YGL086W, strain mad1, active compounds read low 1 | S. cerevisiae deletion strains, locus YGL248W, strain PDE1, active compounds read low 0.975 | S. cerevisiae deletion strains, locus YGR078C, strain PAC10, active compounds read low 0.951 | S. cerevisiae deletion strains, locus YGR135W, strain pre9, active compounds read low 0.982 | S. cerevisiae deletion strains, locus YGR229C, strain SMI1, active compounds read low 0.975 | S. cerevisiae deletion strains, locus YGR252W, strain gcn5, active compounds read low 1 | [2] 1 and 0.967 | S. cerevisiae deletion strains, locus YHR079C, strain IRE1 (second series), active compounds read low 0.999 | [3] 0.967 | S. cerevisiae deletion strains, locus YHR094C, strain hxt1, active compounds read low 1 | S. cerevisiae deletion strains, locus YHR129C, strain ARP1, active compounds read low 0.993 | S. cerevisiae deletion strains, locus YHR200W, strain rpn10, active compounds read low 0.992 | S. cerevisiae deletion strains, locus YIL066C, strain RNR3, active compounds read low 0.98 | S. cerevisiae deletion strains, locus YIL073C, strain SPO22, active compounds read low 1.01 | S. cerevisiae deletion strains, locus YIL125W, strain kgd1, active compounds read low 0.988 | S. cerevisiae deletion strains, locus YIR030C, strain dcg1, active compounds read low 0.983 | [4] 0.98 and 0.977 | S. cerevisiae deletion strains, locus YJL134W, strain LCB3, active compounds read low 0.984 | S. cerevisiae deletion strains, locus YJL168C, strain set2, active compounds read low 0.982 | S. cerevisiae deletion strains, locus YJL187C, strain SWE1 (second series), active compounds read low 0.972 | S. cerevisiae deletion strains, locus YJR043C, strain POL32, active compounds read low 0.999 | [5] 0.919 | S. cerevisiae deletion strains, locus YJR075W, strain HOC1, active compounds read low 0.936 | S. cerevisiae deletion strains, locus YKL009W, strain mrt4, active compounds read low 0.977 | S. cerevisiae deletion strains, locus YKL068W, active compounds read low 0.982 | S. cerevisiae deletion strains, locus YKL085W, strain MDH1 (second series), active compounds read low 1.02 | S. cerevisiae deletion strains, locus YKL085W, strain MDH1, active compounds read low 1.02 | S. cerevisiae deletion strains, locus YKL190W, strain CNB1, active compounds read low 0.98 | S. cerevisiae deletion strains, locus YKR001C, strain vps1, active compounds read low 0.998 | S. cerevisiae deletion strains, locus YLR039C, strain RIC1, active compounds read low 0.968 | S. cerevisiae deletion strains, locus YLR058C, strain SHM2, active compounds read low 0.972 | S. cerevisiae deletion strains, locus YLR102C, strain apc9, active compounds read low 0.984 | [6] 0.999 | S. cerevisiae deletion strains, locus YLR262C, strain YPT6, active compounds read low 0.935 | S. cerevisiae deletion strains, locus YLR268W, strain sec22, active compounds read low 0.963 | S. cerevisiae deletion strains, locus YLR330W, strain CHS5, active compounds read low 0.988 | S. cerevisiae deletion strains, locus YLR342W, strain FKS1 (second series), active compounds read low 1.04 | S. cerevisiae deletion strains, locus YLR371W, strain rom2, active compounds read low 0.938 | S. cerevisiae deletion strains, locus YLR418C, strain cdc73, active compounds read low 0.961 | S. cerevisiae deletion strains, locus YML016C, strain PPZ1, active compounds read low 0.983 | S. cerevisiae deletion strains, locus YML032C, strain rad52, active compounds read low 1 | S. cerevisiae deletion strains, locus YML124C, strain tub3, active compounds read low 0.992 | S. cerevisiae deletion strains, locus YMR078C, strain ctf18, active compounds read low 0.987 | S. cerevisiae deletion strains, locus YMR223W, strain ubp8, active compounds read low 1.01 | S. cerevisiae deletion strains, locus YMR263W, strain SAP30, active compounds read low 0.94 | S. cerevisiae deletion strains, locus YMR307W, strain GAS1, active compounds read low 1.04 | S. cerevisiae deletion strains, locus YNL067W, strain RPL9B, active compounds read low 0.951 | S. cerevisiae deletion strains, locus YNL128W, strain TEP1, active compounds read low 0.926 | S. cerevisiae deletion strains, locus YNL153C, strain GIM3, active compounds read low 0.97 | [7] 0.905 | S. cerevisiae deletion strains, locus YNL233W, strain BNI4, active compounds read low 0.978 | S. cerevisiae deletion strains, locus YNL250W, strain rad50, active compounds read low 0.992 | S. cerevisiae deletion strains, locus YNL271C, strain bni1, active compounds read low 0.984 | S. cerevisiae deletion strains, locus YNL298W, strain CLA4, active compounds read low 1 | S. cerevisiae deletion strains, locus YNL307C, strain MCK1, active compounds read low 1 | S. cerevisiae deletion strains, locus YNL322C, strain KRE1, active compounds read low 0.967 | S. cerevisiae deletion strains, locus YNR052C, strain pop2, active compounds read low 0.978 | S. cerevisiae deletion strains, locus YOL006C, strain TOP1, active compounds read low 0.935 | S. cerevisiae deletion strains, locus YOL012C, strain htz1 0.683 | S. cerevisiae deletion strains, locus YOL147C, strain pex11, active compounds read low 0.997 | [8] 0.952 | S. cerevisiae deletion strains, locus YOR069W, strain VPS5, active compounds read low 0.99 | S. cerevisiae deletion strains, locus YOR136W, strain idh2, active compounds read low 0.99 | S. cerevisiae deletion strains, locus YOR144C, strain elg1, active compounds read low 0.983 | S. cerevisiae deletion strains, locus YOR184W, strain ser1, active compounds read low 1.01 | [9] 0.98 | S. cerevisiae deletion strains, locus YOR316C, strain cot1, active compounds read low 0.977 | S. cerevisiae deletion strains, locus YPL055C, strain LGE1, active compounds read low 0.931 | S. cerevisiae deletion strains, locus YPL241C, strain CIN2, active compounds read low 0.983 | [10] 0.972 | S. cerevisiae deletion strains, locus YPR119W, strain clb2, active compounds read low 0.992 | S. cerevisiae deletion strains, locus YPR141C, strain kar3, active compounds read low 0.969 | S. cerevisiae deletion strains, locus YPR163C, strain tif3, active compounds read low 0.995 | S. cerevisiae deletion strains, locus YPR167C, strain met16, active compounds read low 0.972 | S. cerevisiae deletion strains, strain wtn01, active compounds read low 0.943 | S. cerevisiae strains, strain wild type, active compounds read low 1.01
active: S. cerevisiae deletion strains, locus YDL185W, strain tfp1, active compounds read low 0.901
